Cycloheximide cs: counter-screen for Shiga toxin inhibitors: cycloheximide protein synthesis inhibition; actives 12% (n = 300,000); cell reporter, cycloheximide protein synthesis inhibition counterscreen; max response, %; in the data active = max response mostly above about 13%, no sharp cut-off; inactive = mostly below about 14%; note: read at 38.3 µM for the half of the compounds with a filed dose; 0% is about no effect
AmpC inh detg: blocks E. coli AmpC beta-lactamase in detergent assay; AmpC hydrolysis of nitrocefin, absorbance 480 nm, 0.01% Triton; Potency, µM (series often up to 114 µM), inactives show at the top dose activity change, negative = inhibition, actives largely listed as inhibitors; AID 485294; P00811; actives 0.041% (n = 370,000);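 note: potency is the fitted concentration of half-maximal effect; 0% = no-compound wells and -100% = no-enzyme wells; nearly all actives have a fitted effect of over 25% in size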
Target sequence (P00811 whole entry, looked up): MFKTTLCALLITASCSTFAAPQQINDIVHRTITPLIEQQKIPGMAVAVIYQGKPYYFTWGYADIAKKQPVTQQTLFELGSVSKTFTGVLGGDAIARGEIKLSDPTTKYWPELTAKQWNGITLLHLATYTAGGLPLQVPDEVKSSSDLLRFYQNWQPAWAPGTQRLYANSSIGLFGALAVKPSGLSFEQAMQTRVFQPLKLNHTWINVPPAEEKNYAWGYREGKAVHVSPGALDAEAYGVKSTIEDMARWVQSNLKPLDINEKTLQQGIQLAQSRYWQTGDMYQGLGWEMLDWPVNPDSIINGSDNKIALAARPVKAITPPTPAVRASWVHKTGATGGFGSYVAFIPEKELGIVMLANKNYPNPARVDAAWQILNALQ
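AmpC (5.3 nM in the dispensed reagent) in 20 mM phosphate pH 7.0 with 0.01% (detergent screen) or 0.0001% Triton X-100 was preincubated with compounds for 15 min at room temperature. Nitrocefin was then added from an 800 uM solution, and hydrolysis was followed at 480 nm.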
Shiga toxin inh: inhibitors of Shiga toxin in Vero cells; Vero cells, Shiga toxin protein synthesis inhibition reporter; inhibition, % at 38.7 µM; actives 9.2% (n = 290,000); AID 2315; in the data active = inhibition mostly above about 28%, no sharp cut-off; inactive = mostly below about 43%; note: 0% is about no effect
NS1 function inh: blocks influenza NS1 protein function | Potency, µM (series often up to 46.1 µM), for the others: top-dose activity, positive = more growth | actives 0.4% (n = 270,000); calls by dose curve; note: potency is the fitted concentration of half-maximal effect; actives are rising curves; nearly all actives have a fitted effect of over 50% in size
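Compounds were scored for reversing the slow growth caused by influenza A NS1 in S. cerevisiae, measured by optical density at 600 nm. Assay medium contained 2% galactose at pH 6.0; NS1-free yeast of the same strain were the positive control.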
AmpC inh no detg: inhibitors of E. coli AmpC beta-lactamase without detergent; actives 0.52% (n = 330,000); Potency, µM (doses to about 57.1 µM), without a hit: at the highest dose activity change, negative = inhibition, usual class: inhibitors; AID 485341; AmpC nitrocefin hydrolysis, absorbance 480 nm, 0.0001% Triton;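 note: potency is the fitted concentration of half-maximal effect; plate controls were no compound for no effect and no enzyme for full effect; nearly all actives have a fitted effect of over 20% in size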
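AmpC (5.3 nM in the dispensed reagent) in 20 mM phosphate pH 7.0 with 0.01% (detergent screen) or 0.0001% Triton X-100 was preincubated with compounds for 15 min at room temperature. Nitrocefin was then added from an 800 uM solution, and hydrolysis was followed at 480 nm.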
* hit, by the source's call; u = inconclusive; x = no result shown. The entries come from a sample that favours hits as a whole. Unless noted, calls come from the whole dose curve; as a rule, active = well fitted curve in the direction sought with a large enough effect; inconclusive = small, poorly fitted or top-dose-only effect, or another doubt; inactive = no such curve, though single readings can be large; an effect the other way counts as inactive or inconclusive.

SMILES	Cycloheximide cs	AmpC inh detg	Shiga toxin inh	NS1 function inh	AmpC inh no detg
c1ccc(-c2nc(N3CCOCC3)s[n+]2-c2ccccc2)cc1	57.2*	-14.5%	40.0*	-3.5%	-43.6%
CCOC(=O)C1(Cc2ccccc2)CCCN(C(=O)c2ccc(-n3ccnc3)cc2)C1 (stereo not drawn)	25.8*	-2.1%	42.2*	-7.5%	96.5%
CC1CCCC(C)N1C(=O)CSc1ccc(-c2ccc3c(c2)OCCO3)nn1 (stereo not drawn)	10.5	6.7%	40.3	-19.4%	-4.1%
COc1ccc(O)c(/C=N/Nc2nc3ccccc3[nH]2)c1	49.0*	0.7%	81.7*	11.7%	-35.2%
CC(=O)Oc1ccc(C(=O)Nc2cccc(NC(=O)c3ccco3)c2)cc1	-1.9	-2.3%	3.9	3.7%	-13.9%
COc1ccc(OC)c(-c2nnc(-c3ccc(C)o3)o2)c1	35.9*	-4.8%	74.7	-10.8%	-1.2%
CCc1cc2c(=O)n(-c3ccc(C)cc3)cnc2s1	52.7*	-7.4%	73.9*	1.9%	-13.2%
Cc1nn(-c2ccc(N3CCCCC3)nn2)c(C)c1CCC(=O)Nc1ccc(F)cc1	33.7*	3.9%	55.4*	-13.5%	33.5%
O=C(NCCc1csc(-c2ccc(F)cc2)n1)c1c(F)cccc1Cl	x	-5.9%	x	x	x
Cc1cc(C)n(CCc2nc(-c3ccc(C(C)(C)C)cc3)cs2)n1	0.0	0.7%	7.0	12.7%	161.4%
Cc1cc(=O)oc(C)c1C(=O)Nc1ccc(F)cc1	-0.7	-3.6%	21.4	-4.1%	-4.2%
Cc1nnc(SCC(=O)N/N=C/c2cn(-c3ccccc3)nc2-c2ccccc2)n1-c1ccccc1	9.2	-1.9%	66.0	u	5.5%
Cc1ccc(S(=O)(=O)N2CCN(C(=O)CCCOc3ccc(Cl)cc3C)CC2)cc1	x	4.6%	x	x	78.3%
CC(=O)Oc1ccc(NC(=O)CSc2ccccc2)cc1	44.7*	-7.3%	50.7	5.4%	-17.6%
COc1ccccc1OCc1nc(C#N)c(N2CCCC2)o1	27.0*	3.6%	48.9*	-3.1%	-14.0%
CC1Cc2ccccc2N1C(=O)Cn1c(=O)oc2cc(S(=O)(=O)N3CCCCC3)ccc21 (stereo not drawn)	0.5	u	-4.0	u	5.6%
O=C(Cn1cnc([N+](=O)[O-])n1)c1ccc(O)c(O)c1	-1.8	-5.8%	-11.2	-1.0%	-23.3%
CCS(=O)(=O)Nc1cccc(C2=NN(S(=O)(=O)CC)C(c3ccccc3)C2)c1 (stereo not drawn)	1.4	5.4%	1.8	x	0.2%
O=C(CN1CCOCC1)Nc1ccc(C2CCCCC2)cc1	38.9*	u	53.3	-75.4%	78.9%
Cc1ccc(NS(=O)(=O)c2ccc3oc(=O)c4ncn(C)c4c3c2)cc1C	x	-7.2%	x	x	x
CN(C)CCCN(C(=O)COc1ccccc1)c1nc2cc3c(cc2s1)OCCO3	24.1*	-5.1%	17.7	-19.9%	65.1%
O=C(Nc1ccc([N+](=O)[O-])cc1)c1ccccc1F	39.0*	-1.3%	116.9*	x	-14.1%
CCC1CSC(=Nc2ccc(C)cc2)N1C(=O)CN1C(=O)NC2(CCCC2)C1=O (stereo not drawn)	33.9*	-0.5%	74.4*	4.2%	150.6%
O=C(NNC(=O)c1ccccc1OCc1ccccc1)c1ccccc1O	12.4	-13.6%	6.3	-5.6%	-41.9%
CCOc1ccc(CN2C(=O)C(=O)c3cccc(C)c32)cc1OC	x	12.5%	x	x	x
SMILES	Cycloheximide cs	AmpC inh detg	Shiga toxin inh	NS1 function inh	AmpC inh no detg
Cc1ccc(C(=O)CSc2nnc(-c3cccs3)n2C)o1	-8.7	-14.5%	-4.2	-4.4%	-20.5%
COc1ccc(CCC(=O)N2CCCSC2=Nc2ccc(C(C)=O)cc2)cc1	20.9*	-10.6%	-0.8	-11.6%	9.4%
COC(=O)COc1ccc(NC(=O)C2CCCO2)cc1 (stereo not drawn)	6.1	2.2%	15.9	-0.9%	-22.3%
Cc1cccnc1NC(=S)NC(=O)c1cncc(Br)c1	35.2*	-8.5%	91.4*	3.1%	-19.7%
O=C1NC(=S)/C(=C\c2ccc(-c3ccccc3Cl)o2)S1	10.8	u	31.3*	-13.4%	-57.9%
COc1ccc(Br)cc1S(=O)(=O)Nc1cc(-c2cn3ccccc3n2)ccc1C	x	5.1%	x	x	x
CCOc1ccc(CCNC(=O)c2cc(-c3ccccc3)c(N3CCOCC3)s2)cc1OCC	-2.6	-5.3%	9.2	-4.7%	148.4%
CN1CCN(c2ccc(Cl)cc2NC(=O)c2ccc(S(=O)(=O)N(C)C)cc2)CC1	4.7	0.6%	-10.9	-0.9%	21.6%
COC(CNC(=O)C(=O)NCC1CCCN1S(=O)(=O)c1cccs1)OC (stereo not drawn)	x	-20.3%	x	x	2.6%
Cc1cc(=O)[nH]c(COc2ccccc2)n1	3.2	-0.9%	-8.1	2.8%	-8.1%
C[C@H](NC(N)=O)C(=O)Nc1ccc2c(c1)OCO2	23.4*	2.2%	3.4	-1.5%	16.3%
O=C(NNC(=O)c1ccccc1OCc1ccccc1)c1ccccc1F	68.9*	-5.1%	73.3*	-3.8%	-4.9%
Cc1cc(Cl)ccc1OCC(=O)Nc1c(Cl)ccc2nsnc12	x	-2.7%	x	x	x
CCc1ccc(C(=O)NC(=S)Nc2ccc(N3CCOCC3)cc2)cc1	-2.1	-1.4%	-7.2	6.5%	-0.4%
O=C(NCC1CCCO1)c1ccccc1-c1nc(-c2ccccc2)no1 (stereo not drawn)	35.1*	-8.8%	111.8*	-6.3%	38.8%
Cc1ccccc1C(=O)N1CCC(C(=O)OCc2ccccn2)CC1	x	x	x	x	14.8%
COc1ccc2nc(-c3ccccc3)cc(OC)c2c1	58.2*	6.9%	65.1*	-5.4%	-30.3%
COc1ccc(CNC(=O)c2cc3sccc3n2Cc2ccc(C)cc2)cc1	x	0.3%	x	x	x
COc1cccc(NC(=S)NCc2cccnc2)c1	-3.5	-9.7%	18.3	24.2%	-13.6%
Cc1ccccc1CCN(C(=O)c1csnn1)C(C(=O)NC1CCCC1)c1ccncc1 (stereo not drawn)	6.8	-1.1%	12.3	-4.3%	62.4%
C#CC(C)(CC)NC(=O)Cn1nnc(-c2ccc(OCc3ccccc3F)cc2)n1 (stereo not drawn)	x	2.8%	x	x	x
COc1ccc(-c2nnc(N)s2)cc1	37.4*	u	39.5	-7.4%	-23.7%
Cc1nc(NC(=O)CSC2=NCCS2)sc1C(=O)N(C)C	8.8	0.0%	-15.2	-3.7%	13.2%
COC(=O)c1ccc(NC(=O)C2CCCO2)cc1 (stereo not drawn)	37.9*	-3.3%	35.3*	-6.2%	-0.4%
COc1ccc(N=Cc2oc3ccc4ccccc4c3c2O)cc1	50.0*	u	71.5*	x	-6.1%
CC(C)CC(C(=O)N1CCc2ccccc2C1)N1C(=O)c2ccccc2C1=O (stereo not drawn)	2.2	u	-10.6	15.3%	86.5%
O=C(CN1C(=O)c2cccnc2Oc2ccc(Cl)cc21)Nc1cccc(C(F)(F)F)c1	x	4.4%	x	x	x
COc1ccc(-c2nc(-c3cccs3)no2)cc1	9.7	-1.8%	-13.5	-9.0%	20.7%
O=c1oc2ccccc2c(Nc2ccc3ccccc3c2)c1[N+](=O)[O-]	21.9*	u	105.0	-68.7%	-35.6%

Bioassay records as filed in PubChem BioAssay.
